Most compounds without a hit are left out; they make up all but 2.4% or so of the library.
STAT1 blocker: STAT1 signaling inhibition; NIH 3T3 STAT1-luciferase reporter, IFN-gamma, luminescence; inhibition, % at 5.5 µM; hit rate 0.35% among 200,000; AID 920;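 active means inhibition above a set limit, the mean inhibition across all tested compounds plus 3 SD, cut at about 34% in these data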;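 further: 0% = IFN-gamma with DMSO and 100% = IFN-gamma with 300 µM nifuroxazide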
HSP90 refold inh: HSP90 refolding inhibition in rabbit reticulocyte lysate. luciferase refolding luminescence, 3 h. inhibition, % at 5.6 µM. hit rate 0.91% among 290,000;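 active means inhibition above the screen-wide mean plus 3 SD, computed separately per campaign, cut at about 16% in these data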;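 further: 0% = DMSO wells and 100% = 60 µM geldanamycin wells; inhibitors lower the luminescence because luciferase stays unfolded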
STAT3 inh: STAT3 signaling inhibition | U3A cells, IL-6 STAT3-luciferase reporter, luminescence; host cell line lacks STAT1 | inhibition, % at 5.5 µM | hit rate 0.89% among 190,000 | AID 862;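 active means inhibition above the mean inhibition across all screened compounds plus 3 SD, cut at about 44% in these data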;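 further: 0% = DMSO only wells and 100% = 100 µM nifuroxazide control wells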
HSF1 inh: HSF1 inhibition. hit rate 0.77% among 300,000. NIH3T3-HGL HSE-luciferase, MG132-induced, luminescence 8 h; hits give low values. AID 2098. activity change, negative = inhibition, % at 7.5 µM (by protocol);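 active means more than half of replicate wells show activity change below -50%, luminescence cut by over half; inconclusive means some wells, but at most half, below -50%; inactive means no replicate well below -50%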;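 further: luciferase reports HSF-1 transcriptional activity via heat shock element; 0% = median of DMSO wells and -100% = zero luminescence signal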
TRAIL sens C8: caspase-8 TRAIL sensitization; NB7+C8 cells + TRAIL, ATPlite viability luminescence; inhibition (viability loss, TRAIL sensitization), % at 10 µM; hit rate 1% among 360,000; AID 624354;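 active means compounds causing at least 50% loss of cell viability in the single-dose screen, relative to plate controls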
PPC-1+TRAIL kill: compounds killing PPC-1 cancer cells with TRAIL present (potentiator screen, no TRAIL-free arm). cell killing (% activity), % at 4 µM or 5 µM. hit rate 0.41% among 220,000. PPC-1 cells + TRAIL, ATPLite viability luminescence. AID 1443;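 active means cell killing above 50% in the first pass at 4 µM, then a duplicate retest at 5 µM averaging 50% or more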;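 further: plate controls were cells with TRAIL plus DMSO for no effect and medium-only wells lacking cells for full effect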
PPC-1 tox: PPC-1 cell cytotoxicity; shares compounds with PPC-1+TRAIL kill; PPC-1 viability, ATPlite luminescence, overnight; cytotoxicity, % at 5 µM; hit rate 50% among 1,200;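 active means reconfirmed compounds whose average cytotoxicity reaches 50% or more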;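 further: 0% = DMSO-treated cells and 100% = wells holding medium but no cells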
HSP90 inh confirm: HSP90 inhibition, confirmation assay; shares compounds with HSP90 refold inh; rabbit reticulocyte lysate, luciferase refolding luminescence, 3 h; inhibition, % at 5.9 µM; hit rate 64% among 2,300; AID 1846; in the data active means inhibition above about 18%;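 further: 0% = vehicle wells and 100% = reference inhibitor wells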
luciferase ctr: firefly luciferase inhibition, HSP90 counter-screen; shares compounds with HSP90 refold inh; purified native firefly luciferase, luminescence; inhibition, % at 5.9 µM; hit rate 48% among 2,300;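 active means inhibition above the mean inhibition of all tested sample wells plus 3 SD, cut at about 10% in these data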;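 further: 0% = DMSO with luciferase and 100% = wells lacking luciferase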
Target sequence (P08659 whole entry, looked up): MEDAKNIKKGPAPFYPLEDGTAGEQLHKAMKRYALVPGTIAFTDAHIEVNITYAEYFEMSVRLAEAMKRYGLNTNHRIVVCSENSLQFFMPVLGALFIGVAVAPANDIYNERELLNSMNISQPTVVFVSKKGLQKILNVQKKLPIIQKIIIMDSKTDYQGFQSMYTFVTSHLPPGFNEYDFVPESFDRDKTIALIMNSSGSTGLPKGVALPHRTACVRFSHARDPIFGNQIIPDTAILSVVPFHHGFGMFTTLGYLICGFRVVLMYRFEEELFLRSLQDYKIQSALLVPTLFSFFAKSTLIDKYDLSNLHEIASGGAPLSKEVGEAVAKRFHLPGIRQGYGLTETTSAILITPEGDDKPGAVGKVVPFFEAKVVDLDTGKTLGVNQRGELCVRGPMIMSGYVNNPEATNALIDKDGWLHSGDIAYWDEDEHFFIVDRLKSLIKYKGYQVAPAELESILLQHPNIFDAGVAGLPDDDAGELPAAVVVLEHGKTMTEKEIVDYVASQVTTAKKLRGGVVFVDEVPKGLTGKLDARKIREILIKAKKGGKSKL
The depositor's hits bear a star; ? = inconclusive; · = not tested or not shown.

SMILES	STAT1 blocker	HSP90 refold inh	STAT3 inh	HSF1 inh	TRAIL sens C8	PPC-1+TRAIL kill	HSP90 inh confirm	luciferase ctr	others
COc1ccc2c(c1)c(C(=O)C(C)N1CCCCC1)c(C)n2C (stereo not drawn)	·	1.1	·	-7.8	8.1	·	·	·
C[C@H]1[C@@H](c2ccccc2)O[C@@H](c2ccccc2Br)N1C	·	·	·	-0.5	1.4	·	·	·
COc1ccc(N=Nc2c(O)[nH]c(=S)[nH]c2=O)cc1	-26.9	-1.1	25.8	-12.6	19.6	11.2	·	·
CC(C)(C)OC(=O)c1c(N)n(Cc2ccco2)c2nc3ccccc3nc12	7.2	28.6*	-2.5	21.1	-2.8	-16.9	5.8	2.5
CCOc1ccc(-n2c(-c3ccoc3)nc3ccccc3c2=O)cc1	3.9	-3.0	8.3	1.8	-12.0	1.9	·	·
CCc1ccc(CNCCc2c[nH]c3ccccc23)cc1	·	19.1*	·	-2.9	8.5	·	0.9	-4.3
Cc1ncc(CNC(=O)N(CCCl)N=O)c(N)n1	·	·	·	·	-11.2	·	·	·
CN1CCN(C(=O)COc2ccc(-c3nc4ccccc4s3)cc2)CC1	48.6*	47.7*	85.2*	-35.9	91.7*	91.8*	71.7*	69.0*	PPC-1 tox=91.2*
O=c1[nH]c2c(c(=O)n1C1CCCCC1)CCC2	1.9	27.7*	-1.1	-6.3	9.2	8.1	-3.7	-10.5
CC[C@H]1CN2CC[C@@]3(C(=O)Nc4ccccc43)[C@@H]2C[C@@H]1/C(=C\OC)C(=O)OC	·	·	·	-0.9	4.6	·	·	·
COC(=O)C1=C(c2ccc(F)cc2OCc2ccccc2)C[C@@H]2CC[C@H]1N2C(=O)N1CCC(O)CC1	·	·	·	·	-6.1	·	·	·
OC(CNC1CCCCCCC1)c1ccccc1 (stereo not drawn)	-2.0	-2.9	-5.9	-8.8	·	-3.1	·	·
OCC[n+]1c2ccccc2nc2ccc(N3CCOCC3)cc21	·	22.2*	·	-8.9	33.8	12.0	29.7*	17.6*
COc1ccc(OCCOc2cccc(C=C3C(=O)NC(=O)NC3=O)c2)cc1	·	24.9*	·	-14.2	·	·	44.9*	30.4*
CC(C)(C)C(=O)C(Oc1ccc(Cl)cc1)n1cncn1 (stereo not drawn)	·	·	·	·	-17.0	·	·	·
CN1CCN(Cc2nc3ccccc3n2C)CC1	3.9	0.6	-0.5	-1.2	-18.6	-11.6	·	·
CCOC(=O)c1cc2c(cn1)[C@H](CCO)NC2	·	·	·	·	-30.1	·	·	·
CCCCn1c(NS(=O)(=O)c2ccccc2)c(C(=O)OCC)c2nc3ccccc3nc21	2.2	18.1*	-11.7	2.3	0.6	28.0	-1.5	-4.1
O=c1[nH]c(O)c(N=Nc2ccc3c(c2)OCCO3)c(=O)[nH]1	41.0*	73.0*	78.6*	-62.4*	45.0	23.6	70.7*	70.3*
COCCCn1c(N)c(C(=O)NCc2ccco2)c2nc3ccccc3nc21	·	20.6*	·	-2.1	·	-0.9	2.3	-4.9
CC(C)C1C(C#N)=C(N)Oc2c1c(=O)oc1ccccc21 (stereo not drawn)	·	·	·	·	-2.7	·	·	·
Cn1ncnc2c(=O)n(C)c(=O)nc1-2	·	·	·	-95.1*	96.0*	89.3*	·	·	PPC-1 tox=90.3*
COc1ccc(C2SCC(=O)Nc3c2c(C)nn3C2CCOC(C)(C)C2)cc1 (stereo not drawn)	0.7	19.9*	3.5	-0.1	-23.9	9.8	-0.1	-0.8
CCC(=O)c1ccc(OCC(=O)N2CCN(CC(=O)Nc3ccccc3C(F)(F)F)CC2)cc1	·	·	·	·	-3.0	·	·	·
CC(C)CN1CCN(Cc2ccc(C(F)(F)F)cc2)CC1CCO (stereo not drawn)	·	5.4	·	-6.4	11.4	-0.5	·	·
SMILES	STAT1 blocker	HSP90 refold inh	STAT3 inh	HSF1 inh	TRAIL sens C8	PPC-1+TRAIL kill	HSP90 inh confirm	luciferase ctr	others
CCOC(=O)c1c(C)n(Cc2ccccc2)c2ccc(OCC(O)CN3C(=O)CNC3=O)cc12 (stereo not drawn)	3.3	6.8	2.5	6.0	14.4	15.3	·	·	PPC-1 tox=12.5
CCC(=O)N1N=C(c2c(O)n(CCc3ccccc3)c(=O)[nH]c2=O)CC1c1ccc(OC)c(OC)c1 (stereo not drawn)	·	-3.8	·	-3.0	1.5	12.8	·	·
COC(=O)C1=C(c2c(C)noc2C)C[C@@H]2CC[C@H]1N2C(=O)NCCOc1ccc(OC)cc1	·	·	·	·	5.1	·	·	·
O=c1[nH]c(=S)[nH]c(O)c1N=Nc1ccc2c(c1)OCCO2	·	2.1	·	45.9	55.8*	73.5*	·	·	PPC-1 tox=72.9*
CC[C@H]1C2C[C@H]3[C@@H]4N(C)c5ccccc5C45C[C@H](C2[C@H]5O)N3[C@@H]1O (stereo partly drawn)	·	·	·	·	-6.1	·	·	·
COC(=O)C1=C(c2ccccc2OCc2ccccc2)C[C@@H]2CC[C@H]1N2C(=O)NCCN1CCOCC1	·	·	·	·	-12.4	·	·	·
CCOC(=O)[C@]12Cc3c(cc(OC)c(OC)c3OC)[C@H]1N(C(C)C)C(=O)c1cc(OC)ccc12	·	·	·	·	46.3	·	·	·
O=c1c2ccccc2nc(/C=C/c2ccc(F)cc2)n1-c1ccccn1	·	26.4*	·	3.5	·	19.9	-8.5	-11.5
C[n+]1c(-c2ccccc2)c2cc(N)ccc2c2ccc(N)cc21	·	38.9*	·	0.3	17.6	·	9.1	1.5
CC(C)(O)C1C2OC(=O)C1C1(O)CC3OC34C(=O)OC2C14C (stereo not drawn)	·	·	·	·	2.3	·	·	·
CCOC(=O)c1ccc(NC(=O)C2C3C=CC(O3)C2C(=O)O)cc1 (stereo not drawn)	-7.1	35.2*	1.5	?	·	4.6	-8.3	-14.9
CCc1cc(=O)oc2c(C)c(OCC(=O)N3C[C@H]4C[C@@H](C3)c3cccc(=O)n3C4)ccc12	·	2.7	·	7.6	-4.7	·	·	·
c1ccc(-c2cc(-c3ccccc3)[n+](-c3ccccc3)c(-c3ccccc3)c2)cc1	·	5.1	·	-12.6	75.2*	28.2	·	·	PPC-1 tox=31.8
C=CCn1c(O)c(/C(C)=N/N2CCN(C)CC2)c(=O)[nH]c1=O	·	22.0*	·	-2.3	-1.0	18.0	-5.5	-7.3
COC(=O)C[C@]1(C(=O)OC)CN(C#N)N(c2ccc(Cl)cc2)C12c1ccccc1-c1ccccc12	-11.3	32.2*	23.8	-94.2*	91.3*	47.9	58.7*	1.0
CCCCCCOc1ccc(CN2CCN(C)CC2)cc1	-10.5	18.6*	18.6	?	16.1	16.6	38.9*	24.8*
CSc1nc(N)c(N=Nc2ccc([As](=O)(O)O)cc2)c(=O)[nH]1	·	21.2*	·	-2.4	-9.3	21.1	22.4*	-14.5
O=C(NC1CONC1=O)OCC(Cl)(Cl)Cl (stereo not drawn)	-2.8	-1.6	-2.8	-5.2	5.3	2.5	·	·

Bioassay records as filed in PubChem BioAssay.
